Source: publication PMC7862700, “An all-to-all approach to the identification of sequence-specific readers for epigenetic DNA modifications on cytosine”

How the values were obtained:
Assay in all cases: DAPPL (digital affinity profiling via proximity ligation, sequencing); 10 mM Tris-HCl pH 7.5, 50 mM NaCl, 1 mM DTT, 4% glycerol, room temperature, 30 min; GST-TFs on glutathione beads, 16-mer random dsDNA library, 0.1% formaldehyde crosslink after washing; high values mean tight binding
Settings in all cases: protein: recombinant; tags: N-terminal GST; dsDNA, one strand shown
FLI1 = biological target: T1, FLI1 (Homo sapiens, UniProt Q01543 1-452)
T1 sequence: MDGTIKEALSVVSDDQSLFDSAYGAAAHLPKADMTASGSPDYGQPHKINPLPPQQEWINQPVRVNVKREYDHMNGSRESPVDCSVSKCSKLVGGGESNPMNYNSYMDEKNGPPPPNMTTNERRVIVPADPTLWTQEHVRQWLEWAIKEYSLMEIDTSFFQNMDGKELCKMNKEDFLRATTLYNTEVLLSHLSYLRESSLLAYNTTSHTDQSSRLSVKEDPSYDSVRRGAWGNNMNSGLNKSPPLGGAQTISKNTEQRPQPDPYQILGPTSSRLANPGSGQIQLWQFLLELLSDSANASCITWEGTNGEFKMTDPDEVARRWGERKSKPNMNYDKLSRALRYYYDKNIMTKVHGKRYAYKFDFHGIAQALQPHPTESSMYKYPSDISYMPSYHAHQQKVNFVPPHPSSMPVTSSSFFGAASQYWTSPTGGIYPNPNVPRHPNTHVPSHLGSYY
Procedure, shortened: (§1)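 GST fusions of human transcription factors were expressed in yeast and captured with glutathione beads. Once given DNA barcodes and pooled alongside a tag-only sample, they were incubated for 30 min at room temperature with 200 nmole of a random double-stranded 16-mer DNA library in Tris/NaCl/DTT/glycerol buffer, then washed, crosslinked (0.1% formaldehyde), proximity-ligated, PCR-amplified and sequenced on an Illumina NextSeq500. The binding signal of each hexamer is its read frequency for a factor divided by its frequency for the tag-only sample.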

ELK1 = biological target: T2, ELK1 (Homo sapiens, UniProt P19419 1-428)
T2 sequence: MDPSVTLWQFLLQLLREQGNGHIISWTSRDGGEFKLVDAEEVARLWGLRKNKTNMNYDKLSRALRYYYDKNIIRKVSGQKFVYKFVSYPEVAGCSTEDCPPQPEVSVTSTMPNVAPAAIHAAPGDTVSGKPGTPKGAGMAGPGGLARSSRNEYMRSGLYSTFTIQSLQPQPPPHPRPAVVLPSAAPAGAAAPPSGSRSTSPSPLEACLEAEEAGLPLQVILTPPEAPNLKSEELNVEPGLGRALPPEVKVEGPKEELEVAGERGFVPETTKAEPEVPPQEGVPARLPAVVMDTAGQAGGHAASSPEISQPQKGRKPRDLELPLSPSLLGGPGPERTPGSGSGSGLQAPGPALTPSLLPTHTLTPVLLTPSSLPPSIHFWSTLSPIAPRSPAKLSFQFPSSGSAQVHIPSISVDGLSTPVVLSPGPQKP
Procedure, shortened: as §1

GABPA = biological target: T3, GABPA (Homo sapiens, UniProt Q06546 1-454)
T3 sequence: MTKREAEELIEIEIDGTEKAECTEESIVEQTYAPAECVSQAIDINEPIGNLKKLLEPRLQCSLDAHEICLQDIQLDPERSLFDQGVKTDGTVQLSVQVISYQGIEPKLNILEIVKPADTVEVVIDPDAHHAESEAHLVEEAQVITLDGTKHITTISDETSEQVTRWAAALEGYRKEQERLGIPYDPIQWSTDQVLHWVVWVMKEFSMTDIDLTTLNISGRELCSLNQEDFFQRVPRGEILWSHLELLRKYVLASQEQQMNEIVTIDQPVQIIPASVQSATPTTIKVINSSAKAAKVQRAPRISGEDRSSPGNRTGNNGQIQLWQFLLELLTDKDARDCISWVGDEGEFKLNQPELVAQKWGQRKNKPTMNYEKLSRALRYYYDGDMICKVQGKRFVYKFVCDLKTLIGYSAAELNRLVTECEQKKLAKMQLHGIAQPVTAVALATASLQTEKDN
Procedure, shortened: as §1

ERG = biological target: T4, ERG (Homo sapiens, UniProt P11308 1-479)
T4 sequence: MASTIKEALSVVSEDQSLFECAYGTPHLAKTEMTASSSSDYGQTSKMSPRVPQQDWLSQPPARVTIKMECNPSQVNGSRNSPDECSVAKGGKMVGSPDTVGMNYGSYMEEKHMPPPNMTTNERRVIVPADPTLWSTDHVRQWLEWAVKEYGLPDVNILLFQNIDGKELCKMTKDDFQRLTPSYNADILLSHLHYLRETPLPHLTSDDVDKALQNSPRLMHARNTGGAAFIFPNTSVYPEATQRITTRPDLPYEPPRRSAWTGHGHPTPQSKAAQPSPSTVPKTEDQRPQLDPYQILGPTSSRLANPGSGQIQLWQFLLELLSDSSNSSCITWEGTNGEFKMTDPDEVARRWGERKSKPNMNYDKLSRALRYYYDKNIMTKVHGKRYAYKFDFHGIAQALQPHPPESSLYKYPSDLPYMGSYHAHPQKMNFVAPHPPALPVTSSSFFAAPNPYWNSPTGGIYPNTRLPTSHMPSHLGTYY
Procedure, shortened: as §1

ELF1 = ELF1 (Homo sapiens, UniProt P32519 1-619)
Procedure, shortened: as §1

EHF = biological target: T5, EHF (Homo sapiens, UniProt Q9NZC4 1-300)
T5 sequence: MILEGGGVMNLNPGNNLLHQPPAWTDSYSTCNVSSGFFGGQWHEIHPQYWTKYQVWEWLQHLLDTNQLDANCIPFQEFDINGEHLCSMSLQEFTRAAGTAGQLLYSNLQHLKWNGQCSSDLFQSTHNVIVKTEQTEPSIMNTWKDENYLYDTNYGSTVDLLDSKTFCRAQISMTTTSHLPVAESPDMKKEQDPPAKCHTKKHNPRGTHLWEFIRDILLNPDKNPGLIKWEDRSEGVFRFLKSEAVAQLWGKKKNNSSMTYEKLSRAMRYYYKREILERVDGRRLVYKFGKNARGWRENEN
Procedure, shortened: as §1

SPI1 = SPI1 (Homo sapiens, UniProt P17947 1-270)
Procedure, shortened: as §1

SPIB = SPIB (Homo sapiens, UniProt Q01892 1-262)
Procedure, shortened: as §1

ELK3 = biological target: T6, ELK3 (Homo sapiens, UniProt P41970 1-407)
T6 sequence: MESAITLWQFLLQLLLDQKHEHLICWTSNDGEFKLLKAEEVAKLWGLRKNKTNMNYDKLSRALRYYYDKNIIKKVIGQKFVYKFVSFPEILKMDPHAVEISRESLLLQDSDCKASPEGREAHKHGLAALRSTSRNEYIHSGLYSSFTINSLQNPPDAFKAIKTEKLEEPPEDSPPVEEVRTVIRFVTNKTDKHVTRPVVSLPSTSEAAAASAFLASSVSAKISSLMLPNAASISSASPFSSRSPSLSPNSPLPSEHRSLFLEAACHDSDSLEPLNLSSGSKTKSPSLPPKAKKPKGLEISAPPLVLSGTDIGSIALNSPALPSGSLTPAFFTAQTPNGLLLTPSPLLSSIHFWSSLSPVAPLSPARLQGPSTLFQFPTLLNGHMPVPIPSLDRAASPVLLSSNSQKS
Procedure, shortened: as §1

Sequence of ELF1 (P32519 whole entry): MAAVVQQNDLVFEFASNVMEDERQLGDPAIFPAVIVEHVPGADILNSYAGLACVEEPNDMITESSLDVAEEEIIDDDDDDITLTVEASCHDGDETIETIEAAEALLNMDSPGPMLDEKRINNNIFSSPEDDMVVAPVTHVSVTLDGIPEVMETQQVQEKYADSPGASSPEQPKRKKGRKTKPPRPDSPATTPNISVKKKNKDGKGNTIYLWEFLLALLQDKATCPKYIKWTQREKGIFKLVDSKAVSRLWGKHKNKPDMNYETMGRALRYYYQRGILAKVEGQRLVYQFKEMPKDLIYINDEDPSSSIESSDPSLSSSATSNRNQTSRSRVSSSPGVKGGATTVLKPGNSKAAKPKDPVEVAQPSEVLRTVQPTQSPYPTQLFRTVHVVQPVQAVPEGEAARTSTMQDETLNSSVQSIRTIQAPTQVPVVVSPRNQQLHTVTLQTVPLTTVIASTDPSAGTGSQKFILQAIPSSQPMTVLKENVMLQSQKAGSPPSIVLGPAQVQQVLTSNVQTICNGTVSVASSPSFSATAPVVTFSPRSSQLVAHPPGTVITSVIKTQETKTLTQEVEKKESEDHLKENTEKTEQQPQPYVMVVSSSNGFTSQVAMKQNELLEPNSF
Sequence of SPIB (Q01892 whole entry): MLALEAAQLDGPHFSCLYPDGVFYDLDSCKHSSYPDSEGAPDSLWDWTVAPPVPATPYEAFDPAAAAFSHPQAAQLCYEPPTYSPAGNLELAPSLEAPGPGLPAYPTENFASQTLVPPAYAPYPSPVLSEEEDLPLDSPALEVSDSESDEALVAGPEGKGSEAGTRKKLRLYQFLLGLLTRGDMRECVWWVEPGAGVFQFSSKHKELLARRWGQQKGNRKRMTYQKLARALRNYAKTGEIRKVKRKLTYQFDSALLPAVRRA

| Sequence | binding signal (FLI1) | binding signal (ELK1) | binding signal (GABPA) | binding signal (ERG) | binding signal (ELF1) | binding signal (EHF) | binding signal (SPI1) | binding signal (SPIB) | binding signal (ELK3) |
| --- | --- | --- | --- | --- | --- | --- | --- | --- | --- |
| TACTGT | 1.15 fold enrichment (6-mer frequency, TF over GST control) | 1.21 fold enrichment (6-mer frequency, TF over GST control) | 1.13 fold enrichment (6-mer frequency, TF over GST control) | 1.12 fold enrichment (6-mer frequency, TF over GST control) | 1.12 fold enrichment (6-mer frequency, TF over GST control) | 1.19 fold enrichment (6-mer frequency, TF over GST control) | 1.11 fold enrichment (6-mer frequency, TF over GST control) | 1.12 fold enrichment (6-mer frequency, TF over GST control) | 1.11 fold enrichment (6-mer frequency, TF over GST control) |
| CTTAGA | 1.13 fold enrichment (6-mer frequency, TF over GST control) | 1.11 fold enrichment (6-mer frequency, TF over GST control) | 1.17 fold enrichment (6-mer frequency, TF over GST control) | 1.09 fold enrichment (6-mer frequency, TF over GST control) | 1.08 fold enrichment (6-mer frequency, TF over GST control) | 1.1 fold enrichment (6-mer frequency, TF over GST control) | 1.11 fold enrichment (6-mer frequency, TF over GST control) | 1.11 fold enrichment (6-mer frequency, TF over GST control) | 1.02 fold enrichment (6-mer frequency, TF over GST control) |
| TCTGAA | 1.11 fold enrichment (6-mer frequency, TF over GST control) | 1.22 fold enrichment (6-mer frequency, TF over GST control) | 1.13 fold enrichment (6-mer frequency, TF over GST control) | 1.15 fold enrichment (6-mer frequency, TF over GST control) | 1.18 fold enrichment (6-mer frequency, TF over GST control) | 1.18 fold enrichment (6-mer frequency, TF over GST control) | 1.18 fold enrichment (6-mer frequency, TF over GST control) | 1.26 fold enrichment (6-mer frequency, TF over GST control) | 1.17 fold enrichment (6-mer frequency, TF over GST control) |
| ATTCGC | 1.18 fold enrichment (6-mer frequency, TF over GST control) | 1.15 fold enrichment (6-mer frequency, TF over GST control) | 1.25 fold enrichment (6-mer frequency, TF over GST control) | 1.25 fold enrichment (6-mer frequency, TF over GST control) | 1.15 fold enrichment (6-mer frequency, TF over GST control) | 1.18 fold enrichment (6-mer frequency, TF over GST control) | 1.21 fold enrichment (6-mer frequency, TF over GST control) | 1.33 fold enrichment (6-mer frequency, TF over GST control) | 1.06 fold enrichment (6-mer frequency, TF over GST control) |
| TGGATG | 1.33 fold enrichment (6-mer frequency, TF over GST control) | 1.37 fold enrichment (6-mer frequency, TF over GST control) | 1.47 fold enrichment (6-mer frequency, TF over GST control) | 1.32 fold enrichment (6-mer frequency, TF over GST control) | 1.48 fold enrichment (6-mer frequency, TF over GST control) | 1.5 fold enrichment (6-mer frequency, TF over GST control) | 1.37 fold enrichment (6-mer frequency, TF over GST control) | 1.64 fold enrichment (6-mer frequency, TF over GST control) | 1.49 fold enrichment (6-mer frequency, TF over GST control) |
| CTGGTA | 1.3 fold enrichment (6-mer frequency, TF over GST control) | 1.34 fold enrichment (6-mer frequency, TF over GST control) | 1.29 fold enrichment (6-mer frequency, TF over GST control) | 1.4 fold enrichment (6-mer frequency, TF over GST control) | 1.38 fold enrichment (6-mer frequency, TF over GST control) | 1.4 fold enrichment (6-mer frequency, TF over GST control) | 1.33 fold enrichment (6-mer frequency, TF over GST control) | 1.4 fold enrichment (6-mer frequency, TF over GST control) | 1.35 fold enrichment (6-mer frequency, TF over GST control) |
| TCTTTA | 1.22 fold enrichment (6-mer frequency, TF over GST control) | 1.25 fold enrichment (6-mer frequency, TF over GST control) | 1.33 fold enrichment (6-mer frequency, TF over GST control) | 1.29 fold enrichment (6-mer frequency, TF over GST control) | 1.31 fold enrichment (6-mer frequency, TF over GST control) | 1.25 fold enrichment (6-mer frequency, TF over GST control) | 1.32 fold enrichment (6-mer frequency, TF over GST control) | 1.21 fold enrichment (6-mer frequency, TF over GST control) | 1.27 fold enrichment (6-mer frequency, TF over GST control) |
